# PMC5540273 (PLoS ONE, 2017)
# Key:
# Conditions in all cases: concentration: 1 μM, replicates: in singlicate; n = 1
# TLK1 = system: TLK1
# TLK2 = system: TLK2
# TNIK = system: TNIK
# TNK1 = system: TNK1
# TNK2 = system: TNK2
# TNNI3K = system: TNNI3K
# TRKA = system: T1, TRKA
# T1 construct: gene NTRK1
# TRKB = system: TRKB
# TRKC = system: T2, TRKC
# T2 construct: gene NTRK3
# TRPM6 = system: TRPM6
# 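Also: KINOMEscan kinase panel screen.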
Compound,%Inh (TLK1),%Inh (TLK2),%Inh (TNIK),%Inh (TNK1),%Inh (TNK2),%Inh (TNNI3K),%Inh (TRKA),%Inh (TRKB),%Inh (TRKC),%Inh (TRPM6)
O=c1cc(N2CCOCC2)nc2n(Cc3ccccc3F)ccn12 [GSK2297428],0%,0%,0%,0%,4%,0%,0%,0%,0%,0%
Cc1ccc(NC(=O)Nc2ccccc2F)cc1-c1ccc(C(=O)Nc2ccncc2)cc1 [GSK1398477],6%,0%,10%,10%,34%,53%,10%,0%,0%,21%
Nc1ncnc2occ(-c3ccc4c(c3)CCN4C(=O)Cc3cc(F)ccc3F)c12 [GSK2645446],0%,0%,0%,0%,0%,0%,9%,0%,0%,0%
CS(=O)(=O)CCNCc1nc(-c2ccc3ncnc(Nc4ccc(OCc5ccccc5)c(Cl)c4)c3c2)cs1.Cl [GW582764],0%,0%,0%,4%,14%,0%,0%,41%,54%,0%
COc1ccc(Nc2nccc(N3CCC(NC(=O)C(C)c4ccc(Cl)cc4)C3)n2)cc1 (centres unmarked) [GSK1379735],0%,0%,10%,0%,15%,6%,19%,0%,11%,1%
CCCCc1nn2ncccc2c1-c1ccnc(NC2CC2)n1 [GW684374],15%,7%,0%,0%,0%,0%,0%,6%,0%,25%
CNc1nc(-c2ccc3c(N)n[nH]c3c2)cc(N2C[C@@H](C(=O)Nc3ccccc3)CC[C@H]2C)n1 [GSK2298859],0%,0%,0%,0%,3%,0%,77%,2%,0%,0%
CSc1ccc(-c2nc3n(c2-c2ccncc2)CCC3)cc1 [SKF-105561],31%,0%,7%,0%,0%,49%,0%,4%,46%,0%
COc1cccc(C2=C(Nc3cc(Cl)c(O)c(Cl)c3)C(=O)NC2=O)c1 [SB-390767],0%,0%,0%,23%,26%,13%,0%,0%,0%,15%
CNc1cc(-c2ccc3c(N)n[nH]c3c2)nc(N)n1 [GSK2224810],25%,20%,8%,0%,0%,2%,11%,0%,0%,0%
Cn1cnc2c(N)ncnc21 [SKF-97623],74%,0%,0%,3%,0%,0%,56%,24%,7%,0%
O=C(Nc1n[nH]c2nc(-c3cccs3)c(Br)cc12)C1CC1 [SB-735297],5%,0%,17%,33%,0%,98.6%,6%,41%,17%,18%
Cc1ccc(NC(=O)c2ccc(Cl)cc2)cc1-c1ccc(C(=O)Nc2ccncc2)cc1 [GSK1398467],8%,3%,0%,9%,25%,21%,0%,0%,25%,19%
CC(C)c1cc(-c2ccc3c(N)n[nH]c3c2)nc(N)n1 [GSK2250882],2%,0%,14%,0%,14%,0%,0%,0%,0%,0%
COc1nccc(-c2c(-c3ccc(F)cc3)ncn2CCCN2CCOCC2)n1 [SB-282852],26%,0%,0%,0%,0%,0%,61%,56%,13%,0%
Cc1ccccc1-c1cc(-c2c[nH]nc2-c2ccccn2)ccn1 [GW680061],0%,0%,8%,0%,16%,0%,0%,0%,16%,0%
Fc1ccc(-c2nc[nH]c2-c2ccncc2)cc1 [SB-217360],0%,0%,51%,0%,0%,0%,0%,0%,4%,6%
